Screens as filed in PubChem BioAssay.
Compounds with a hit are over-represented: about 19% of the library has one in this group of screens.
MCF10A rereplic = DNA re-replication induction in MCF 10a cells; MCF 10A DNA re-replication, Hoechst nuclear intensity, 48 h; Potency, µM (highest dose often 46.1 µM), for the others: top-dose activity, positive = re-replication, actives largely listed as activators; 350,000 tested, 2.9% active; note: potency is the fitted concentration of half-maximal effect; % of control where 0% means no effect; nearly all actives have a fitted effect of over 50% in size
IL-1B inflam inh = inflammasome signaling inhibition, IL-1 beta readout | THP-1 LPS/ATP IL-1B secretion, AlphaLISA, 16 h; hits give low values | activity change, % at 57.5 µM | 360,000 tested, 4.7% active | AID 743279; in the data active = activity change below about -50%; inconclusive = mostly about -30% to -49%; note: % is set by controls: 0 for no effect and ±100 for the full control effect
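THP-1 cells pretreated 1 hr with compounds (up to 57.5 uM final), then stimulated with LPS (250 ng/mL final) plus ATP (1.25 mM final); secreted IL-1B measured by AlphaLISA after 16 hr, decreased signal indicating inhibition.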
TDP1 cell noCPT = qHTS for Inhibitors of human tyrosyl-DNA phosphodiesterase 1 (TDP1): qHTS in cells in absence of CPT. DT40 Tdp1-/- hTDP1 cells, no CPT, ATP luminescence, 48 h. Potency, µM (titrated, usually from 46.2 µM), for the others: at the highest dose activity change, negative = growth inhibition, usual class: inhibitors. 420,000 tested, 15% active. AID 686978, 2013; note: potency is the fitted concentration of half-maximal effect; % is set by controls: 0 for no effect and ±100 for the full control effect; nearly all actives have a fitted effect of over 55% in size
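Camptothecin absent (DMSO only). Human TDP1-complemented DT40 knockout cells, 400 cells/well, 37 °C for minimum 48 hr; ATP measured via CellTiter-Glo, 30 min dark incubation, luminescence.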
TDP1 cell CPT = DT40-hTDP1 cell growth loss with CPT. chicken DT40 Tdp1-/-;hTDP1 cells + 20 nM CPT, ATP luminescence, 48 h. Potency, µM (series often up to 46.2 µM), without a hit: top-dose activity change, negative = growth inhibition, actives largely listed as inhibitors. 420,000 tested, 12% active. AID 686979; note: potency is the fitted concentration of half-maximal effect; % is set by controls: 0 for no effect and ±100 for the full control effect; nearly all actives have a fitted effect of over 55% in size
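Chicken DT40 Tdp1-/- cells stably complemented with human TDP1 were seeded at 400 cells/well in medium containing 20 nM camptothecin, exposed to pin-transferred compounds, and grown at 37 °C for at least 48 hr. Viability was read as ATP luminescence.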
Chronic BCR inh = blocks chronic active B-cell receptor signaling | 340,000 tested, 0.05% active | ABC-DLBCL IkBa-CBG/CBR reporter, luminescence ratio, 4 h | Potency, µM (series often up to 46.1 µM), for the others: at the top dose activity change, negative = inhibition, most hits filed as inhibitors; active = well fitted inhibition curve with a large enough effect in the signal ratio, with a control signal flat, not every such curve was filed as active; inconclusive = small, poorly fitted or top-dose-only effect, or effect the other way, or a change in a side signal; the % refers to the signal ratio;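 note: potency is the fitted concentration of half-maximal effect; plate controls were basal doxycycline-induced cells for no effect and cells given 10 µM MG132 for full effect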
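Compounds up to 46 uM were incubated four hours with TMD8 cells whose green CBG68 luciferase is fused to IkappaBalpha; red CBR luminescence normalised the signal, and concentration-effect curves were fitted to fusion, red and ratio data.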
SW480 rereplic = DNA re-replication induction in SW480 cells | SW480 DNA re-replication, Hoechst DNA content imaging, 48 h | Potency, µM (doses to about 46.1 µM), without a hit: top-dose re-replication activation, usual class: activators | 340,000 tested, 1.8% active | AID 624297; note: potency is the fitted concentration of half-maximal effect; % of control where 0% means no effect; nearly all actives have a fitted effect of over 55% in size
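250 cells/well; 23 nL cpd via pin tool; 48 hr, 37 C, 5% CO2; Hoechst 40 min; imager read of total nuclear intensity, ex 405/em 500-530 nm.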
Active calls of the source: *; i = inactive; ? = inconclusive; nt = not tested or not shown; [ ] = dose if it differs, or a comment. Unless noted, calls come from the whole dose curve; as a rule, active = well fitted curve in the direction sought with a large enough effect; inconclusive = small, poorly fitted or top-dose-only effect, or another doubt; inactive = no such curve, though single readings can be large; an effect the other way counts as inactive or inconclusive.

SMILES	MCF10A rereplic	IL-1B inflam inh	TDP1 cell noCPT	TDP1 cell CPT	Chronic BCR inh	SW480 rereplic
Cc1cc(NC(=O)c2cccs2)n(-c2nc3ccccc3[nH]2)n1	?	-25	21µM*	?	0%	4.6µM*
CCCCN(C=O)c1c(CC)nc2ccc(C(=O)NCc3cccs3)cn12	nt	-10	?	-30%	nt	nt
O=C(CC(Cc1ccccc1)c1ccco1)NC1CCCCC1 (centres undefined)	1%	-10	-16%	-13%	19%	1%
Cc1nc2cccnc2n1-c1cccc(C(=O)NCCc2ccc(Cl)cc2)c1	nt	nt	18µM*	?	nt	nt
COc1ccc(-n2nnnc2C(c2ccccc2)N2CCN(C/C=C/c3ccccc3)CC2)cc1 (centres undefined)	nt	-55*	?	21µM*	nt	nt
CCN1CC2=C(OC(N)=C(C#N)C2c2ccccc2)/C(=C\c2ccccc2)C1 (centres undefined)	23µM*	-16	?	?	?	?
O=C(Nc1nc2ccccc2[nH]1)c1ccccc1O	?	23	14%	-14%	?	?
COc1ccc(CN2CCC(Oc3cc(C(=O)NC4CC4)ccc3OC)CC2)c(O)c1	1%	0	1%	-23%	0%	-9%
CCC(=O)N1c2nc(C(C)C)nn2C2(CCCCC2)[C@@H]2CCCC[C@@H]21	nt	nt	4.1µM*	8.2µM*	nt	nt
O=C(CSc1nnc(-c2ccccc2F)n1C1CCCCC1)N1CCCC1	16%	19	-23%	-24%	0%	-5%
CCN(C(=O)c1cc2c(=O)oc3ccc(C)cc3c2s1)c1ccccc1F	nt	nt	21µM*	?	nt	nt
C[C@@H]1COc2cccc(N3CCSCC3)c2S(=O)(=O)N1	nt	22	3%	-18%	nt	nt
COC(=O)c1c(C(=O)OC)c(-c2ccc(Br)cc2)n2c1CS(=O)C2 (centres undefined)	1%	6	-6%	-28%	0%	?
CC(O)(c1ccccc1)c1nc(-c2cc3ccccc3o2)cs1 (centres undefined)	nt	61	13µM*	23µM*	nt	nt
CCO[C@H]1OC(C(=O)NCc2nc3ccccc3[nH]2)=C[C@@H](c2csc3ccccc23)[C@@H]1CCCO	5%	-13	16µM*	?	?	-3%
CCCCC(CC)COS(=O)(=O)O (centres undefined)	0%	nt	-16%	6%	nt	1%
Cc1cc2nc(-c3cccc(NC(=O)c4cccc5ccccc45)c3)oc2cc1C	nt	nt	-16%	-17%	nt	nt
CC(C)(C)N1CC(c2nc3ccccc3n2Cc2ccc(Cl)cc2)CC1=O (centres undefined)	15%	-15	?	-22%	16%	0%
CCN(CC)CCN(C(=O)c1ccc2c(c1)OCCO2)c1nc2c(Cl)cccc2s1	0%	-66*	?	18µM*	-1%	-1%
Cn1c(=O)c([N+](=O)[O-])c(Cl)c2ccccc21	3.7µM*	-101*	4.6µM*	2.6µM*	?	16µM*
Cc1ccc(N(C(=O)c2ccccn2)C2(C(=O)NC3CCCC3)CCCCC2)cc1	15%	-8	1.6µM*	0.52µM*	?	-1%
C=CCSc1nc2sc3c(c2c(=O)n1-c1ccccc1)CCN(C)C3	14%	0	-17%	?	0%	3%
CCCCNC(=O)C(NC(=O)c1cccnc1OC)C(=O)c1ccccc1 (centres undefined)	nt	-14	-6%	-12%	nt	nt
